Compounds with a hit are over-represented: about 3.5% of the library has one in this group of screens.
MITF primary – inhibitors of human MITF | O75030 | AlphaScreen MITF homodimerization, bead proximity signal | inhibition, % at 2.6 µM | 650,000 tested, 0.91% active | AID 1259374; in the data active means inhibition above about 50%
Target sequence (O75030 whole entry, looked up): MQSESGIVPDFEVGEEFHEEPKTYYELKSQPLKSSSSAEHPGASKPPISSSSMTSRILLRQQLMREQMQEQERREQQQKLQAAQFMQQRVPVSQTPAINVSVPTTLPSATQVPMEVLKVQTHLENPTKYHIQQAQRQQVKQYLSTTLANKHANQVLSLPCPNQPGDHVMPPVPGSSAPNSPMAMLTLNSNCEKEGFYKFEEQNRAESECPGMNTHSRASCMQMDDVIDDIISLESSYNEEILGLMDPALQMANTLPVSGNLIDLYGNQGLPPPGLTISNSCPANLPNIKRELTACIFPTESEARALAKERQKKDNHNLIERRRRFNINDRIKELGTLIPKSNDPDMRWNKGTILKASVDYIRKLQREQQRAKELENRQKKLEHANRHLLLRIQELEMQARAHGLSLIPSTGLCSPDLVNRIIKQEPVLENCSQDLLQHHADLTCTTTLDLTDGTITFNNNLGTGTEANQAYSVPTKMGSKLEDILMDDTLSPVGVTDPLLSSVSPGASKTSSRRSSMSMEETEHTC
FBW7 activator – activators of human E3 ligase FBW7; AlphaScreen FBW7–phospho-cyclin E peptide binding, activator screen; normalized activity (activation), % at 26.1 µM; 650,000 tested, 0.13% active; AID 1259310; in the data active means normalized activity above about 1.9%;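 further: purified mutant Fbw7 with reduced substrate affinity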
GPR151 ag – human GPR151 activation | Q8TDV0 | PathHunter beta-arrestin GPR151 cells, luminescence | activation, % at 11.2 µM | 650,000 tested, 1% active; in the data active means activation above about 4.9%
TEAD-YAP block – TEAD-YAP interaction inhibition; HEK-TIYL cells, TEAD-Gal4/YAP UAS-luciferase luminescence; inhibition, % at 9.12 µM; 640,000 tested, 1.4% active; in the data active means inhibition above about 32%
GPR151 confirm – confirmation of human GPR151 activators | shares compounds with GPR151 ag | GPR151 PathHunter beta-arrestin cells, luminescence, 90 min; % of EA-reagent control over plate median | activation, % at 11.2 µM | 6,700 tested, under 10 active;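 active means mean percent activation across replicates above the confirmation screen cutoff of 4.91%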
GPR119 ag – activates human GPR119 in a GPR151 counter-screen; shares compounds with GPR151 ag; GPR119 PathHunter beta-arrestin cells, luminescence, 90 min; 0 = compound-well median, 100 = enzyme-acceptor control; activation, % at 11.2 µM; 6,700 tested, 0.3% active;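 active means mean percent activation in the counterscreen above 29.09%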;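 further: counterscreen on off-target GPR119 to flag nonselective hits from the GPR151 activator screen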
Numbers stand for hits; n = inactive; x = no result shown; ! = not active in a repeat.

SMILES	MITF primary	FBW7 activator	GPR151 ag	TEAD-YAP block	GPR151 confirm	GPR119 ag
CC(C)c1ccc(NC(=O)c2ccc(F)c(S(=O)(=O)NCc3ccc(F)cc3)c2)cc1	n	n	n	n	x	x
O=C(O)c1cccc(-n2cccc2/C=C2/NC(=O)N(c3cccc(Cl)c3)C2=O)c1	n	n	n	n	x	x
O=C(CNC1CCCCCC1)Nc1ccccc1N1CCOCC1	n	n	n	n	x	x
Cc1cnc(NC(=O)Cc2ccsc2)s1	n	n	6.3	n	n	n
Cc1ccnc(-c2ncn(-c3ccc(Nc4nccc(-c5cc(F)cc(N6CCOCC6)c5)n4)cc3)n2)c1	n	n	n	n	x	x
S=C1Nc2ccccc2C2CC=NN12 (stereo unspecified)	n	n	5.7	n	n	n
CC(C)(C)CC(=O)Nc1ccccc1[N+](=O)[O-]	n	n	7.0	n	n	n
CS(=O)(=O)c1ccc2nc(NC(=O)/C=C/c3ccccc3Cl)sc2c1	n	n	n	n	x	x
COc1cccc(C(=O)NC(C)(C)C)c1OC	n	n	n	n	x	x
Cc1nnsc1C(=O)N1CCC(c2ccccc2)C1 (stereo unspecified)	n	n	n	n	x	x
CCCCC(=O)Nc1ccccc1-c1nnn(CC(=O)Nc2ccccc2)n1	n	n	n	n	x	x
COc1ccc(-c2cc(C(F)(F)F)n3nc(C(=O)Nc4cccc(C)c4Cl)c(Cl)c3n2)cc1OC	n	n	n	n	x	x
COc1ccc(/C(C)=N/NC(=O)C(C)Nc2ccc(Br)cc2)cc1 (stereo unspecified)	n	n	n	n	x	x
CN(C(=O)Cc1ccccc1)N(C)C(=O)Cc1ccccc1	n	n	5.0	n	n	n
CCCCCCn1c(N/N=C/c2ccc([N+](=O)[O-])cc2)nc2c1c(=O)[nH]c(=O)n2C	n	n	5.9	n	n	n
CCCCC[C@H](O)/C=C/[C@H]1C=CC(=O)[C@@H]1C/C=C\CCCC(=O)O	n	x	n	x	x	x
CCOc1ccc(NC2=CC(c3ccc(C(C)(C)C)cc3)N(c3ccc(OCC)cc3)C2=O)cc1 (stereo unspecified)	n	n	n	n	x	x
O=C(O)C(=O)/C=C(\O)c1ccc(Cl)cc1	n	n	13	n	n	n
Cc1cc(N(C)C)nc(N2CCC(C(=O)NCc3cccs3)CC2)n1	n	n	n	n	x	x
COc1ccc([N+](=O)[O-])cc1NC(=O)COC(=O)CC(c1ccccc1)c1ccccc1	n	n	5.2	n	n	n
C=CCNC(=O)C(C)N(c1ccccc1)S(C)(=O)=O (stereo unspecified)	n	n	8.2	n	n	n
CC(C)N(CCNC(=O)c1ccc2nc(Nc3ccnn3C)sc2c1)C(C)C	n	n	6.8	n	n	n
COc1ccc(C)cc1NC(=S)N1CCN(c2ccccn2)CC1	n	n	5.1	n	n	n
CN1C(=O)/C(=C2\SC(=S)N(c3ccc(C(=O)O)cc3)C2=O)c2ccccc21	n	n	5.6	n	n	n
O=C(NC1CCCCC1)c1cnc(N2CCN(c3ncccn3)CC2)c2ccccc12	n	n	n	n	x	x
SMILES	MITF primary	FBW7 activator	GPR151 ag	TEAD-YAP block	GPR151 confirm	GPR119 ag
Cn1c2c(c(=O)n(C)c1=O)C(c1ccccc1)C1=C(CC(C)(C)CC1=O)N2 (stereo unspecified)	n	n	n	n	x	x
O=C(CC1C(=O)N(c2cccc(Cl)c2)C(=O)N1Cc1cccs1)Nc1ccccc1 (stereo unspecified)	n	n	n	n	x	x
COc1ccc2ccccc2c1/C=C1\C(=O)NC(=O)N(c2ccc([N+](=O)[O-])cc2)C1=O	n	n	6.7	n	n	n
c1ccc(Nc2nc(Nc3ccc(N4CCOCC4)cc3)nc3c2ncn3-c2ccsc2)cc1	n	n	n	n	x	x
COc1ccc(-c2noc(CC(=O)Nc3cccc(Cl)c3)n2)cc1	n	n	n	n	x	x
COCc1c(C(=O)N/N=C/c2cc(OC)ccc2OC)nnn1-c1nonc1N	n	n	n	n	x	x
O=C(NCc1ccccc1Cl)c1nnc(-c2ccccc2)o1	n	n	5.0	n	n	n
O=C(NCc1nc(-c2ccncc2)n[nH]1)C(c1ccccc1)C1CCCCC1 (stereo unspecified)	n	n	7.1	n	n	n
COc1cc(Nc2nc(NCCCN3CCCC3=O)c3ncn(CCN4CCCC4=O)c3n2)cc(OC)c1OC	n	n	6.5	n	n	n
COc1ccc(CC2(CCC(=O)NCc3cnn(C)c3C)CCC(=O)N2)c(F)c1 (stereo unspecified)	n	n	5.1	n	n	n
Cn1cc(CNc2nncc(-c3ccc(Cl)cc3)n2)cn1	n	n	n	n	x	x
O=C(NNC(=O)C1CCCCC1)c1cnccn1	n	n	n	n	x	x
Cc1ccc(C(=O)NC(=S)Nc2cc(-c3nc4ncccc4o3)ccc2Cl)cc1	n	n	n	n	x	x

High-throughput results deposited in PubChem by The Scripps Research Institute Molecular Screening Center.
